In the library only some 19% were active in any assay of this set; here they are far more common.
DT40 TDP1 CPT = qHTS for Inhibitors of human tyrosyl-DNA phosphodiesterase 1 (TDP1): qHTS in cells in presence of CPT. hit rate 12% among 420,000. chicken DT40 Tdp1-/-;hTDP1 cells + 20 nM CPT, ATP luminescence, 48 h. Potency, µM (doses to about 46.2 µM), without a hit: at the top dose activity change, negative = growth inhibition, most hits filed as inhibitors; further: potency means the concentration at half of the fitted maximal effect; on the % scale 0 is the no-effect control and ±100 the full control effect; nearly all actives have a fitted effect of over 55% in size
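Cell growth measured by CellTiter-Glo luminescence after a minimum 48 h, 37 C compound exposure with 20 nM CPT in Tdp1-knockout DT40 cells stably expressing hTDP1, seeded 400/well; qHTS titration format.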
TDP1 cell noCPT = qHTS for Inhibitors of human tyrosyl-DNA phosphodiesterase 1 (TDP1): qHTS in cells in absence of CPT. hit rate 15% among 420,000. Potency, µM (series often up to 46.2 µM), for the others: at the top dose activity change, negative = growth inhibition, hits mostly inhibitors. DT40 Tdp1-/- hTDP1 cells, no CPT, ATP luminescence, 48 h. AID 686978, 2013; further: potency means the concentration at half of the fitted maximal effect; on the % scale 0 is the no-effect control and ±100 the full control effect; nearly all actives have a fitted effect of over 55% in size
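No-CPT arm: Tdp1-/-;hTDP1 DT40 cells (400/well) plus compounds, incubated ≥48 hr at 37 °C. Readout CellTiter-Glo luminescence.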
MCF10A rereplic = A quantitative high throughput screen for small molecules that induce DNA re-replication in MCF 10a normal breast cells. AID 624296, 2012. hit rate 2.9% among 350,000. MCF 10A DNA re-replication, Hoechst nuclear intensity, 48 h. Potency, µM (top dose mostly 46.1 µM), without a hit: top-dose activity, positive = re-replication, hits mostly activators; further: potency means the concentration at half of the fitted maximal effect; % of control where 0% means no effect; nearly all actives have a fitted effect of over 50% in size
IL1B secr inh = qHTS for Inhibitors of Inflammasome Signaling: IL-1-beta AlphaLISA Primary Screen; activity change, % at 57.5 µM; hit rate 4.7% among 360,000; THP-1 LPS/ATP IL-1B secretion, AlphaLISA, 16 h; hits give low values; AID 743279, 2014; in the data active means activity change below about -50%; inconclusive means mostly about -30% to -49%; further: on the % scale 0 is the no-effect control and ±100 the full control effect
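Secreted IL-1B measured by AlphaLISA bead assay after 16 h compound exposure of THP-1 cells; compounds (final up to 57.5 uM) added 1 h before LPS (250 ng/mL) and ATP (1.25 mM) stimulation; lower signal means less secretion.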
SW480 rereplic = A quantitative high throughput screen for small molecules that induce DNA re-replication in SW480 colon adenocarcinoma cells; AID 624297, 2012; SW480 DNA re-replication, Hoechst DNA content imaging, 48 h; hit rate 1.8% among 340,000; Potency, µM (doses to about 46.1 µM), for inactives: at the highest dose re-replication activation, actives largely listed as activators; further: potency means the concentration at half of the fitted maximal effect; % of control where 0% means no effect; nearly all actives have a fitted effect of over 55% in size
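First, 250 cells per well were seeded. Next, compound or vehicle (23 nL) was pinned in, plates sat 48 hr at 37 C. Finally Hoechst was added for 40 min before fluorescence scanning.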
BCR signal inh = qHTS Assay to Find Inhibitors of Chronic Active B-Cell Receptor Signaling; ABC-DLBCL IkBa-CBG/CBR reporter, luminescence ratio, 4 h; Potency, µM (series often up to 46.1 µM), without a hit: at the top dose activity change, negative = inhibition, hits mostly inhibitors; hit rate 0.05% among 340,000; active means well fitted inhibition curve with a large enough effect in the signal ratio, with a control signal flat, not every such curve was filed as active; inconclusive means small, poorly fitted or top-dose-only effect, or effect the other way, or a change in a side signal; the % refers to the signal ratio;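 further: potency means the concentration at half of the fitted maximal effect; plate controls were basal doxycycline-induced cells for no effect and cells given 10 µM MG132 for full effect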
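TMD8 human ABC-DLBCL cells with doxycycline-inducible IκBα–green luciferase fusion and unfused red luciferase, in 0.5% FBS medium; compounds up to 46 uM, 4 h at 37C. Green/red luminescence ratio, filter-overlap corrected, fitted to concentration-response curves.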
Numbers without * were called inactive; ? = inconclusive; · = no result shown; [ ] = another dose, or the depositor's remark. Unless noted, the call rests on the fitted dose curve; in most records, active means well fitted curve in the direction sought with a large enough effect; inconclusive means small, poorly fitted or top-dose-only effect, or another doubt; inactive means no such curve, though single readings can be large; an effect the other way counts as inactive or inconclusive.

SMILES | DT40 TDP1 CPT | TDP1 cell noCPT | MCF10A rereplic | IL1B secr inh | SW480 rereplic | BCR signal inh
O=C(C[n+]1ccccc1Cl)c1ccc(I)cc1 | -11.1% | ? | · | · | · | ·
O=C1CCN(CCc2ccccc2)CCN1[C@H](CSc1ccccc1)c1ccccc1 | 11.2µM* | 11.2µM* | 1.0% | 25.1 | 2.1% | 19.5%
COc1nnc(-c2ccc(C(=O)N3C[C@@H]4C[C@H](C3)c3cccc(=O)n3C4)cc2)c2ccccc12 | 15.2% | 18.9% | 0.9% | -7.4 | 0.6% | -3.5%
COc1ccc(C)cc1NC(=O)CN(C)S(=O)(=O)c1ccc2c(c1)CC(C)N2C(C)=O (stereo not given) | 23.1µM* | ? | 6.9% | 17.5 | ? | -6.9%
COc1ccc(Cc2nnc(SCC(=O)N3CCCCC3)o2)cc1 | 4.5% | 23.1µM* | -3.0% | -21.2 | ? | 1.2%
CN(C)CCNC(=O)c1cccc(-c2cnc3c(NC=O)cc(-c4ccc(F)cc4)cn23)c1 | 4.61µM* | 5.17µM* | · | -8.2 | · | ·
CC1CN(c2nnc(NC(=O)c3ccccc3)s2)CC(C)O1 (stereo not given) | -20.8% | -10.6% | 2.2% | -3.0 | 2.7% | ?
CCCOP(=O)(OCCC)c1c([N+](=O)[O-])cc(C(F)(F)F)cc1[N+](=O)[O-] | ? | 18.4µM* | ? | -73.4* | 18.4µM* | 12.4%
O=C(CSc1ccc(-c2cccs2)nn1)Nc1cccc(F)c1 | 14.6µM* | 23.1µM* | · | · | · | ·
Cc1ccccc1CN(C)CCS(=O)(=O)c1cc(Cl)ccc1Cl | ? | ? | 9.2µM* | ? | 18.4µM* | ?
O=C(CNC(=O)c1ccc2c(c1)OCO2)N/N=C/c1cccc([N+](=O)[O-])c1 | -6.3% | -28.9% | -4.0% | 29.5 | 4.2% | -3.1%
COc1ccc2c(CCNC(=O)/C=C/c3ccc(OC)c(OC)c3)c[nH]c2c1 | ? | 18.4µM* | ? | -11.4 | ? | -6.6%
CCCSc1ccc([C@@H]2[C@H]3C(=O)N(CC)C(=O)[C@H]3[C@]3(C(=O)OC)CCCCN23)cc1 | ? | 16.4µM* | -6.6% | -8.8 | -16.3% | -3.2%
O=C(N[C@@H]1CCC(=O)N(CC[C@H](Oc2ccccc2)c2ccccc2)CC1)OCc1ccccc1 | 14.6µM* | ? | ? | -25.6 | -6.9%[9.22 µM] | ?
Cc1ccc(N(CC(=O)N2CCN(c3cccc(C)c3C)CC2)S(=O)(=O)c2c(C)nn(C)c2C)cc1 | 8.2µM* | 9.2µM* | · | · | · | ·
COc1ccccc1CN(C)C(=O)c1cc(-c2cc(OC)c(OC)c(OC)c2)nc2ccccc12 | 23.1µM* | 10.3µM* | ? | ? | -2.2% | ?
Cc1[nH][nH]c(=O)c1C=NCc1ccc(Cl)cc1 | -6.5% | -6.8% | 8.0% | 4.5 | 0.1% | -0.4%
Cc1cc(C)c(C)c(S(=O)(=O)N2CCC(C(=O)NCc3cccs3)CC2)c1C | -26.3% | ? | · | 0.4 | · | ·
COc1ccc(C)cc1-n1cnc2cc(C(=O)NC3CCCCCC3)ccc21 | ? | ? | · | · | · | 16.5%
C[S+](C)CCC(N)C(=O)O (stereo not given) | 14.5% | -21.6% | · | · | · | ·
COc1ccc(CCC(C)NC(=O)Cc2ccc(OC)c(OC)c2)c(OC)c1 (stereo not given) | ? | 18.4µM* | 2.4% | -1.2 | 7.9% | -3.7%
CCCCCCCCN1C(=O)[C@H](CC(=O)NCC2CCCCC2)C[C@@]2(C(=O)OCC)CCC=C12 | 16.4µM* | 18.4µM* | · | -25.3 | · | ·
O=C(Cc1coc2cc(O)ccc12)NNC(=O)c1ccc(Br)s1 | -24.9% | -23.3% | ? | -22.7 | -5.6% | 5.8%
O[C@H]1C[C@H](c2ccccc2)N(CC2CCCCC2)C[C@@H]1n1cc(C2CC2)nn1 | 10.3µM* | 7.31µM* | · | -25.2 | · | ·
Cc1cccc(NC(=O)CCC2CCN(C(=O)c3ccc(C)s3)CC2)c1 | -20.3% | 4.11µM* | 14.4% | 9.6 | 14.2% | -2.5%
SMILES | DT40 TDP1 CPT | TDP1 cell noCPT | MCF10A rereplic | IL1B secr inh | SW480 rereplic | BCR signal inh
Cc1ccc(-n2ncc3c2CCCC3NC(=O)c2csnn2)cc1C (stereo not given) | ? | ? | 16.6% | -0.4 | 25.3% | -8.7%
O=C(CCN1CCN(c2ccccc2)CC1)N/N=C/c1ccc([N+](=O)[O-])o1 | 10.3µM* | ? | ? | 27.5 | 27.4% | 1.9%
Cc1ccc(S(=O)(=O)N2CCN(c3ccnc4cc(Cl)ccc34)CC2)cc1C | ? | ? | 2.2% | ? | 0.0% | 0.8%
O=C(NNC(=O)c1ccc(Br)o1)c1csc(N2CCOCC2)n1 | 9.1% | -22.8% | -8.1% | -5.0 | 0.5% | -1.2%
CC1=C(C(=O)Nc2ccccc2)C(c2cccnc2)n2nc(SCc3ccccc3F)nc2N1 (stereo not given) | -14.6% | -8.0% | · | · | · | ·
O=C(CSc1nnc(-c2ccc(Cl)s2)o1)N1CCCc2ccccc21 | ? | 16.4µM* | 1.2% | -8.4 | -0.1% | -1.7%
CCOC(=O)c1c(-c2ccc(-c3ccccc3)cc2)csc1NC(=O)CNCCN(C)C | ? | 23.1µM* | 17.4% | -103.9* | ? | ?
O[C@@H]1CN(CC2CCCCC2)[C@@H](c2ccccc2)C[C@H]1n1cc(C2CC2)nn1 | ? | 8.2µM* | · | 2.6 | · | ·
Cn1c(NCc2ccc3occc3c2)nc2cc(-c3cccc(C(F)(F)F)c3)sc2c1=O | -18.2% | -28.9% | · | 52.7 | · | ·
COc1ccc(C2=Nc3ccccc3N(C(=O)c3ccncc3)C2C(=O)NC(C)C)cc1 (stereo not given) | ? | -28.5% | · | 12.6 | · | ·
c1cn(-c2cc(-c3ccc4c(c3)OCO4)ncn2)cn1 | ? | -9.1% | · | · | · | ·
Cn1c(=O)c(-c2ccccc2)cc2ccccc21 | -1.1% | ? | 3.6% | 31.2 | -1.6% | ·
COc1ccc(Cl)cc1NC(=O)c1ncn(-c2ccccc2)n1 | -22.1% | ? | · | · | · | ·

From PubChem
